# “And” between values parts separate entries of the source, which are not always exact repeats. Identical values can stand only once. Results filed as inconclusive are left out. Where a call stands in place of a potency, no number is given. Where a structure was tested more than once in an assay, its records may differ in their call. A number with no mark means an inactive call. The source made the active and inactive calls. The call rests on the fitted dose curve; in most records, active means well fitted curve in the direction sought with a large enough effect; inconclusive means small, poorly fitted or top-dose-only effect, or another doubt; inactive means no such curve, though single readings can be large; an effect the other way counts as inactive or inconclusive.
# Experiments:
# [1] = system: KB-3-1; assay: Cytotoxic Profiling of Annotated Libraries Using Quantitative High-Throughput Screening (AID 1296008); settings: Five cell lines viability, CellTiter-Glo ATP luminescence, 48-72 h; max response: active compounds read low; further: nearly all actives have a fitted effect of over 60% in size
# In short: (§1)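 Cells exposed to compounds for 48 or 72 hr at 37 degrees Celsius. Viability read as ATP-coupled luminescence with CellTiter-Glo after 10 min at room temperature.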
# [2] = system: NIH3T3; assay: as above; settings: Five cell lines viability, CellTiter-Glo ATP luminescence, 48-72 h; max response: active compounds read low
# In short: as §1
# [3] = system: MCC-13; assay: qHTS assay to identify novel small-molecules to repurpose for Merkel cell carcinoma treatment (AID 1296009); settings: MCC and control cell lines, CellTiter-Glo viability, 72 h; series mostly up to 46 µM; further: nearly all actives have a fitted effect of over 60% in size
# In short: (§2)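 CellTiter-Glo luminescence after 72 hr compound exposure at 37 degree celsius gave cell viability. Libraries NPC and MIPE were run as 8- and 11-point dose responses; RLUs normalized to DMSO (negative) and no-cell (cytotoxicity) controls.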
# [4] = system: MCC-26; assay: as above; settings: MCC and control cell lines, CellTiter-Glo viability, 72 h; series mostly up to 46 µM
# In short: as §2
# [5] = system: MKL-1; assay: as above; settings: MCC and control cell lines, CellTiter-Glo viability, 72 h; series mostly up to 46 µM
# In short: as §2
# [6] = system: MKL-2; assay: as above; settings: MCC and control cell lines, CellTiter-Glo viability, 72 h; series mostly up to 46 µM
# In short: as §2
# [7] = system: NIH3T3; assay: as above; settings: MCC and control cell lines, CellTiter-Glo viability, 72 h; series mostly up to 44.8 µM
# In short: as §2
# [8] = system: UISO; assay: as above; settings: MCC and control cell lines, CellTiter-Glo viability, 72 h; series mostly up to 46 µM
# In short: as §2
# [9] = system: WaGa; assay: as above; settings: MCC and control cell lines, CellTiter-Glo viability, 72 h; series mostly up to 46 µM
# In short: as §2
# [10] = system: C33A; assay: Primary qHTS to identify gynecologic anti-cancer compounds using libraries of approved drugs and bioactive compounds (AID 1345084); settings: Gynecologic cancer cell panel viability, ATPlite luminescence, 48 h; series mostly up to 57.5 µM; further: nearly all actives have a fitted effect of over 55% in size
# In short: (§3)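 Luminescence from the ATPlite ATP-monitoring reagent indicates viable cell number; lower signal means cytotoxicity. Cells received compound 16 h after seeding and were exposed for 48 h across five concentrations.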
# [11] = system: CASKI; assay: as above; settings: Gynecologic cancer cell panel viability, ATPlite luminescence, 48 h; series mostly up to 57.5 µM
# In short: as §3
# [12] = system: Es-2; assay: as above; settings: Gynecologic cancer cell panel viability, ATPlite luminescence, 48 h; series mostly up to 57.5 µM
# In short: as §3
# [13] = system: HeLa; assay: as above; settings: Gynecologic cancer cell panel viability, ATPlite luminescence, 48 h; series mostly up to 57.5 µM
# In short: as §3
# [14] = system: Hek293T; assay: as above; settings: Gynecologic cancer cell panel viability, ATPlite luminescence, 48 h, control line for the selectivity index; series mostly up to 57.5 µM
# In short: as §3
# [15] = system: JEG-3; assay: as above; settings: Gynecologic cancer cell panel viability, ATPlite luminescence, 48 h; series mostly up to 57.5 µM
# In short: as §3
# [16] = system: OV90; assay: as above; settings: Gynecologic cancer cell panel viability, ATPlite luminescence, 48 h; series mostly up to 57.5 µM
# In short: as §3
# [17] = system: PA-1; assay: as above; settings: Gynecologic cancer cell panel viability, ATPlite luminescence, 48 h; series mostly up to 57.5 µM
# In short: as §3
# [18] = system: HACAT; assay: qHTS assay to identify novel small-molecules to repurpose for Merkel cell carcinoma treatment (AID 1296009); settings: MCC and control cell lines, CellTiter-Glo viability, 72 h; at 44.8 µM (top of the series) unless noted; further: nearly all actives have a fitted effect of over 60% in size
# In short: as §2
# [19] = system: CAOV3; assay: Primary qHTS to identify gynecologic anti-cancer compounds using libraries of approved drugs and bioactive compounds (AID 1345084); settings: Gynecologic cancer cell panel viability, ATPlite luminescence, 48 h; series mostly up to 57.5 µM; further: nearly all actives have a fitted effect of over 55% in size
# In short: as §3
# [20] = system: HEK293T; assay: qHTS assay to identify novel small-molecules to repurpose for Merkel cell carcinoma treatment (AID 1296009); settings: MCC and control cell lines, CellTiter-Glo viability, 72 h; at 44.8 µM (top of the series) unless noted; further: nearly all actives have a fitted effect of over 60% in size
# In short: as §2
# Potency means the concentration at half of the fitted maximal effect.
compound,measurement,setting,value
COC(=O)N1CCN(Cc2cccc(NC(=O)Nc3ccc(C)nc3)c2F)CC1,max response,[1],-23.5%
same,max response,[2],-1.49%
same,outcome,[2],inactive
same,Potency,[3],inactive
same,Potency,[4],inactive
same,Potency,[5],inactive
same,Potency,[6],inactive
same,Potency,[7],inactive
same,Potency,[8],inactive
same,Potency,[9],inactive
same,Potency,[10],inactive
same,Potency,[11],inactive
same,Potency,[12],inactive
same,Potency,[13],inactive
same,Potency,[14],inactive
same,Potency,[15],inactive
same,Potency,[16],inactive
same,Potency,[17],inactive
CN1c2ccccc2C(=O)N2CCc3c([nH]c4ccccc34)C21 (stereo unspecified),Potency,[1],5.17 µM (active)
same,max response,[1],1.03%
same,max response,[2],-8.68%
same,Potency,[3],inactive
same,Potency,[4],inactive
same,Potency,[5],inactive
same,Potency,[6],inactive
same,Potency,[8],inactive
same,Potency,[9],inactive
same,Potency,[11],7.08 µM (active)
same,Potency,[12],14.1 µM (active)
same,Potency,[13],7.94 µM (active)
same,Potency,[15],3.98 µM (active)
same,Potency,[17],7.08 µM (active)
Cn1c(=O)c(-c2c(Cl)cccc2Cl)cc2cnc(Nc3cccc(C(=O)O)c3)nc21,Potency,[1],4.61 µM (active)
same,outcome,[1],inactive
same,max response,[2],3.27%
same,outcome,[2],inactive
same,outcome,[18],inactive
same,Potency,[3],inactive
same,Potency,[4],inactive
same,Potency,[5],inactive
same,Potency,[6],inactive
same,Potency,[7],inactive
same,Potency,[8],inactive
same,Potency,[9],inactive
same,Potency,[10],inactive
same,Potency,[19],inactive
same,Potency,[11],inactive
same,Potency,[12],inactive
same,Potency,[13],inactive
same,Potency,[14],inactive
same,Potency,[15],inactive
same,Potency,[16],inactive
same,Potency,[17],inactive
CN(C)c1ccc(-c2nc3ncc(Cl)c(N4CCN(CC(=O)Nc5nccs5)CC4)c3[nH]2)cc1,Potency,[1],2 µM (active)
same,outcome,[1],inactive
same,outcome,[18],inactive [at 17.4 µM]
same,Potency,[3],inactive
same,Potency,[4],inactive
same,Potency,[5],inactive
same,Potency,[8],inactive
same,Potency,[9],inactive
same,Potency,[10],inactive
same,Potency,[11],inactive
same,Potency,[12],inactive
same,Potency,[14],inactive
same,Potency,[15],inactive
same,Potency,[16],inactive
CC(=O)N1CCN(c2ccc(OCc3nn(C)c(C)c3-c3cccc4c(CCCOc5cc(C)c(Cl)c(C)c5)c(C(=O)O)n(Cc5cccnc5)c34)cc2)CC1,max response,[1],1.85%
same,outcome,[2],inactive
same,outcome,[18],inactive
same,outcome,[20],inactive; activator
same,Potency,[3],inactive
same,Potency,[4],inactive
same,Potency,[5],inactive
same,Potency,[6],14.8 µM (active)
same,Potency,[7],inactive
same,Potency,[8],inactive
same,Potency,[9],11.8 µM (active)
O=C(CO)N1CCC(c2[nH]nc(-c3ccc(Cl)cc3)c2-c2ccncn2)CC1,max response,[1],6.51%
same,outcome,[1],inactive
same,Potency,[3],inactive
same,Potency,[4],inactive
same,Potency,[5],inactive
same,Potency,[6],inactive
same,Potency,[10],inactive
same,Potency,[11],inactive
same,Potency,[12],inactive
same,Potency,[13],inactive
same,Potency,[14],inactive
same,Potency,[15],inactive
same,Potency,[16],inactive
same,Potency,[17],inactive
O=C(O)CCNc1cc(N2CCc3ccccc3CC2)nc(-c2ccccn2)n1,max response,[1],-6.65% and -1.07%
same,outcome,[1],inactive
same,max response,[2],-1.17% and -17.2% and -11.6%
same,outcome,[18],inactive
same,outcome,[20],inactive
same,Potency,[3],inactive
same,Potency,[4],inactive
same,Potency,[5],inactive
same,Potency,[8],14.8 µM (active)
same,Potency,[10],inactive
same,Potency,[11],inactive
same,Potency,[12],inactive
same,Potency,[13],inactive
same,Potency,[14],inactive
same,Potency,[15],inactive
same,Potency,[16],inactive
same,Potency,[17],inactive
CCN1CCC(n2cc(CNc3cc(Cl)c4ncc(C#N)c(Nc5ccc(F)c(Cl)c5)c4c3)nn2)CC1,Potency,[1],18.4 µM (active)
same,max response,[2],2.53%
same,outcome,[2],inactive
same,Potency,[3],inactive
same,Potency,[4],inactive
same,Potency,[5],inactive
same,Potency,[7],inactive
same,Potency,[9],inactive
same,Potency,[10],inactive
same,Potency,[11],inactive
same,Potency,[12],inactive
same,Potency,[13],inactive
same,Potency,[14],inactive
same,Potency,[15],inactive
same,Potency,[16],inactive
same,Potency,[17],inactive
Cc1ccccc1-n1c(Cn2nc(-c3cccc(O)c3)c3c(N)ncnc32)nc2cccc(C)c2c1=O,max response,[1],4.26% and -1.18%
same,max response,[2],-4.97%
same,outcome,[2],inactive
same,outcome,[18],inactive
same,Potency,[3],18.7 µM (active)
same,Potency,[5],1.05 µM (active)
same,Potency,[6],10.5 µM (active)
same,Potency,[7],inactive
same,Potency,[8],10.5 µM (active)
same,Potency,[9],0.118 µM (active)
same,Potency,[10],inactive
same,Potency,[11],inactive
same,Potency,[12],inactive
same,Potency,[13],inactive
same,Potency,[14],inactive
same,Potency,[15],inactive
same,Potency,[16],inactive
same,Potency,[17],inactive
Cc1nc2c([nH]1)CCN(C(=O)c1ccc(NC(=O)c3ccccc3-c3ccccc3)cc1)c1ccccc1-2,max response,[1],0.364% and -8.3%
same,max response,[2],4.2%
same,outcome,[2],inactive
same,outcome,[18],inactive
same,Potency,[3],inactive
same,Potency,[5],inactive
same,Potency,[6],inactive
same,Potency,[7],inactive
same,Potency,[8],inactive
same,Potency,[9],inactive
same,Potency,[10],inactive
same,Potency,[11],inactive
same,Potency,[12],inactive
same,Potency,[13],inactive
same,Potency,[14],inactive
same,Potency,[15],inactive
same,Potency,[16],inactive
same,Potency,[17],inactive
O=C(c1ccc(C(=O)N2CCC(N3CCCC3)CC2)c(Nc2ccccc2)c1)N1CCC(N2CCCC2)CC1,max response,[1],-1.29% and -4.53%
same,max response,[2],-1.45%
same,outcome,[2],inactive
same,outcome,[18],inactive
same,Potency,[3],inactive
same,Potency,[5],inactive
same,Potency,[6],inactive
same,Potency,[7],inactive
same,Potency,[8],inactive
same,Potency,[9],inactive
same,Potency,[10],inactive
same,Potency,[11],inactive
same,Potency,[12],inactive
same,Potency,[13],inactive
same,Potency,[14],inactive
same,Potency,[15],inactive
same,Potency,[16],inactive
same,Potency,[17],inactive
CS(=O)(=O)c1ccc(C2=C(c3ccccc3)C(=O)OC2)cc1,max response,[1],20.7% and -2.3% and -12.9%
same,max response,[2],-4.55%
same,outcome,[2],inactive
same,outcome,[18],inactive
same,outcome,[20],inactive
same,Potency,[3],inactive
same,Potency,[4],inactive
same,Potency,[5],inactive
same,Potency,[6],inactive
same,Potency,[7],inactive
same,Potency,[8],inactive
same,Potency,[9],inactive
same,Potency,[10],inactive
same,Potency,[11],inactive
same,Potency,[12],inactive
same,Potency,[13],inactive
same,Potency,[14],inactive
same,Potency,[15],inactive
same,Potency,[16],inactive
same,Potency,[17],inactive
C[C@@H]1CCO[C@H]2Cn3cc(C(=O)NCc4ccc(F)cc4F)c(=O)c(O)c3C(=O)N12,max response,[1],-10.6% and -26.2%
same,Potency,[2],20.6 µM (active)
same,max response,[2],-1.73%
same,outcome,[18],inactive
same,Potency,[3],inactive
same,Potency,[8],inactive
same,Potency,[15],inactive
